Data published in ChEMBL document CHEMBL4513216, “Probing the Open Global Health Chemical Diversity Library for Multistage-Active Starting Points for Next-Generation Antimalarials” (ACS Infect Dis, 2020).
Among all 69,000 compounds or so, about 8,600 (12%) showed an effect of 50% or more. This is one part of a sample in which strong results are shown more often than they occur.

These compounds were tested on Plasmodium berghei (assay: Screen against P. berghei liver stage (PbLuc), transformed with Luciferase, at 10uM). Settings: tested at 10 uM.
Assay type: functional, HepG2

SMILES | INHIBITION [%]
Cn1cc(NC(=O)Cc2ccccc2Br)cc1C(N)=O | -3.21
Cc1cccc(-n2cc(CN3CCN(C)[C@@H]4CS(=O)(=O)C[C@@H]43)cn2)c1 | 4.41
CC(C)(N)C(=O)N1CCCC(c2cncc(Oc3cccnc3)n2)C1 (centres undefined) | 41.2
Cc1ccc(C(=O)N2CCN(Cc3cccs3)CC2)c(=O)[nH]1 | 3.865
OC1CCCN(Cc2cn(CC3CCN(C4CCSCC4)CC3)nn2)C1 (centres undefined) | 18.3
C1CC(CN2CCO[C@H]3[C@H](OCC4CC4)CC[C@@H]32)CCO1 | 40.9
CC(C)c1nc(CNc2ccc(N3CCC(CO)CC3)cn2)cs1 | 13
Cc1cc(C)nc(Nc2ccc(C3CCCCN3)cn2)n1 (centres undefined) | -0.232
CSCC(=O)N1C[C@@H](C)[C@](O)(C(C)C)C1 | 5.23
Cc1ccc(CN2CCN(Cc3nccn3C)[C@H]3CS(=O)(=O)C[C@H]32)o1 | 24.9
Cc1cnn(CCNCC(O)COc2ccc(C#N)cc2)c1 (centres undefined) | 26.3
CC(C)n1nc2c(cc1=O)CN(CCOc1ccc(C#N)cc1)CC2 | -7.94
Cc1cnc2n(c1=O)C(CC(=O)NCc1ccc(Cl)cc1)CS2 (centres undefined) | 61.2
O=C(c1ccnnc1)N1CCO[C@H]2[C@H](Oc3cccnc3)CC[C@@H]21 | 13.7
Cc1nn(C)c(C)c1OCC(=O)NCC(O)c1ccsc1 (centres undefined) | 29.7
Cc1n[nH]c(C)c1-c1cc(-c2cccc(O)c2)nc(N)c1C#N | 57.6
Cc1ncc(CNC(=O)N(C)Cc2ccc([S+](C)[O-])cc2)s1 (centres undefined) | 40.5
Cc1ccc2c(n1)N(Cc1csc(C)n1)CCN(C1CCOC1)C2 (centres undefined) | 28.2
CN(Cc1ccccc1Cl)C(C(=O)O)c1ccc(F)c(CO)c1 (centres undefined) | 63.8
Cn1cc(N2C(=O)C[C@@H]3[C@@H]2CCN3C(=O)c2ccco2)cn1 | 12.2
Cc1cc(C)n(CC(C)NC(=O)NCc2c(C)cc(C)[nH]c2=O)n1 (centres undefined) | 50.8
CC(Cn1cc(Br)cn1)C(=O)Nc1ccc(Cl)cn1 (centres undefined) | 56
CCc1nc(CN(C(C)=O)C2CCN(CCc3ccccn3)C2)no1 (centres undefined) | 29.7

SMILES | INHIBITION [%]
Cc1ncsc1CN(C)C(=O)CC1CCOc2ccccc21 (centres undefined) | -1.35
Cc1cc(CN2CCC3(CC2)COC(COCC2CC2)C3)no1 (centres undefined) | 22.2
COc1ncc(C2(O)CCN(Cc3ccc(F)c(F)c3)CC2)c(OC)n1 | 57.5
CCn1cnnc1CNC(=O)NC(C)c1cccs1 (centres undefined) | 31
COc1c(CNCC(O)c2cccc(F)c2)c(C)nn1C (centres undefined) | -47.6
CN1C(=O)[C@@H]2CC[C@H]1CN(C(=O)Nc1cccc3ccccc13)C2 | -42.1
Cc1nc(-c2nnc[nH]2)sc1C(=O)N1CCCC(C(F)(F)F)C1 (centres undefined) | 7.25
CC1CN(CC(=O)NCCc2ccccc2)CCN1c1nccs1 (centres undefined) | 33.7
Cc1cc(C)n(C2CCCN(C(=O)CCOc3ccccc3F)C2)n1 (centres undefined) | -11.4
Cc1ccc2c(ccn2CC(=O)NC[C@@H]2CCCN3CCCC[C@H]23)c1 | 47.4
COC(=O)N1CC(C)=C(C)CN1C(=O)Nc1ccc(Cl)c(Cl)c1 | -52.3
Cc1ccncc1C(=O)N1CCCC(C(=O)CCc2ccccc2)C1 (centres undefined) | -34.8
Cc1cc(N2CCC(NCCOc3ccccc3)CC2)nc(C)n1 | 9.72
CCOc1ccc(NC(=O)N2CCOC(C(N)=O)C2)cc1Cl (centres undefined) | -16.9
Cc1nnc2n1CCN(C(=O)C1CCN(Cc3ccccc3)CC1)C2 | 35.7
Cc1ccnn1CCC(=O)N1CCCC2(C1)NC(=O)c1ccccc1O2 (centres undefined) | -2.2
COCCN1CCN(Cc2ccc(Cl)cc2)[C@H]2CS(=O)(=O)C[C@H]21 | 52.1
O=C(c1ccc(S(=O)(=O)N2CCNCC2)cc1)N1CCCC(O)C1 (centres undefined) | 13.3
CS(=O)(=O)NCc1cnc2n1CCN(Cc1ccccn1)CC2 | 41.2
Cc1ccc(-c2nc(CC(=O)NCC(C)N3CCOCC3)cs2)o1 (centres undefined) | 67.5
CCn1cc(S(=O)(=O)N2CCC(C3CCCCN(C)C3=O)CC2)c(C)n1 (centres undefined) | 37.1
CNc1cc(C2CN(C(=O)c3ccn(C)n3)CCO2)nc(C)n1 (centres undefined) | -29
O=C(CC1CC1)N1CCC2(CC1)CN(c1cccnc1)C(=O)CO2 | 30.3

SMILES | INHIBITION [%]
O=C(c1ccoc1)N1Cc2cnn(CC3CC3)c2C(COCC2CC2)C1 (centres undefined) | 22.6
O=C(NC[C@H]1C[C@@H]2CN(C(=O)c3ccco3)C[C@@H]2O1)c1ccsc1 | 18.6
Cc1cccc(CN2CCCCC2c2n[nH]cc2-c2cc(C)no2)c1 (centres undefined) | 31.3
CC(NC(=O)c1cccs1)C(=O)NS(=O)(=O)c1ccc(C#N)cc1 (centres undefined) | 42.1
Cc1noc(C)c1CC(=O)NCC(C(C)C)N1CCOCC1 (centres undefined) | 58.2
COCCN(Cc1ccc(F)cc1Cl)C(=O)c1cnn(C)c1C | 80.2
O=C1N(Cc2cccnc2)CCC12CCCN(c1ncc(F)cn1)C2 (centres undefined) | -42
COCCN1CCCC(c2ncc(C(=O)N(C)C)c(C)n2)C1 (centres undefined) | 9.98
CC(NC(=O)N1CCN(c2nccs2)CC1)c1nncn1C (centres undefined) | -15.5
COCCN1CCC(Cc2cncc(-c3ccc(C(=O)O)cc3)n2)CC1 | 31.6
c1csc(-c2noc(CCCN3CCCC3Cn3cccn3)n2)c1 (centres undefined) | 39.8
CCc1ccccc1Nc1noc2c1CN(C(=O)CCOC)CC2 | -5.71
CC(CCN1CCCC1=O)NCc1cnc(C2CCC2)s1 (centres undefined) | 54.4
Cc1cc(C(=O)NCC(O)c2c(Cl)cccc2Cl)nn1C (centres undefined) | 25.2
CC(C)Cc1nnc(NC(=O)NC(CCO)c2cccs2)s1 (centres undefined) | 36
CNc1cc(C)nc(N2Cc3cnn(Cc4ccc(F)cc4)c3C2)n1 | 75.1
CC(=O)N(Cc1noc(C2CC2)n1)C1CCN(Cc2ccccc2)C1 (centres undefined) | -6.44
O=C1CC(NCc2cnc(C3CCCCC3)nc2)CN1c1ccccc1 (centres undefined) | 56.5
OC(COCc1ccccc1)CSc1nnc2ccccn12 (centres undefined) | 42.6
CCC(Nc1cccc(OC)c1)C(=O)NCc1ccc2c(c1)OCO2 (centres undefined) | 36.4
Cc1ncsc1-c1nnc(C2CCN(CC3CCCCC3)CC2)o1 | -18.4
c1ccc(-c2nnn3c2COC(CNCC2CCOCC2)C3)cc1 (centres undefined) | 44.9
CC(C)OC[C@H]1CCC[C@]12CN(S(=O)(=O)c1cn(C)cn1)CCO2 | 1.7
